Assay outcomes deposited in PubChem by National Center for Advancing Translational Sciences (NCATS).
KB-3-1 tox – qHTS assay for MDR1-selective chemotherapeutics: Primary screen using the parental adenocarcinoma cell KB-3-1; 1.4% of 400,000 active; AID 1347075, 2019; KB-3-1 viability, CellTiter-Glo ATP luminescence, 72 h; Potency, µM (titrated, usually from 46.1 µM), most hits filed as cytotoxic; further: nearly all actives have a fitted effect of over 60% in size
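Viability of parental KB-3-1 cells, measured by CellTiter-Glo luminescence, followed a 72 h incubation at 37 °C with pinned compounds in phenol-red-free DMEM containing 10% FBS.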
KB-V1 MDR tox – qHTS assay for MDR1-selective chemotherapeutics: Primary screen using the drug-selected MDR subline cells KB-V1. AID 1347076, 2019. 3.4% of 400,000 active. KB-V1 MDR cells viability, CellTiter-Glo, 72 h. Potency, µM (doses to about 46.1 µM), most hits filed as cytotoxic; further: nearly all actives have a fitted effect of over 60% in size
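Cells of the MDR subline KB-V1 are plated, dosed with compound at multiple concentrations, and incubated 72 h at 37 degrees C; CellTiter-Glo is then added and luminescence read after 10 min.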
HT1080 IDH1KD tx – qHTS for induction of synthetic lethality in tumor cells producing 2HG: qHTS for the HT-1080-IDH1KD cell line; 2% of 360,000 active; Potency, µM (highest dose often 46.1 µM), without a hit: top-dose activity, negative = toxicity, usual class: cytotoxic; HT-1080 IDH1 knockdown viability, ATP luminescence, 48 h; AID 686971, 2013;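 further: 0% = DMSO wells and -100% = cell-free medium wells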
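Cytotoxicity counter-line: IDH1KD HT-1080, 48 h, CellTiter-Glo. Curves classed by r2, magnitude and activity.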
HT1080-NT tox – qHTS for induction of synthetic lethality in tumor cells producing 2HG: qHTS for the HT-1080-NT fibrosarcoma cell line | HT-1080-NT fibrosarcoma viability, CellTiter-Glo ATP luminescence, 48 h | AID 686970, 2013 | Potency, µM (doses to about 46.1 µM), inactives show at the highest dose activity, negative = less viability, hits mostly cytotoxic | 1.6% of 360,000 active;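 further: NT is the 2HG producing partner of a matched IDH1 knockdown line; 0% = DMSO-treated cells and -100% = media-only wells without cells; nearly all actives have a fitted effect of over 55% in size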
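Luminescent CellTiter-Glo readout after 48 hours of compound exposure at 37 degrees C defined viability of HT-1080-NT cells. Activity was normalized to DMSO wells and cell-free media wells; concentration-response curves were fitted and assigned curve classes.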
The depositor's hits bear a star; i = inactive; ? = inconclusive; · = no result shown. Only some compounds are listed: those with a hit (about 5.7% of all), similar ones and a draw of the others. The call rests on the fitted dose curve; in most records, active means well fitted curve in the direction sought with a large enough effect; inconclusive means small, poorly fitted or top-dose-only effect, or another doubt; inactive means no such curve, though single readings can be large; an effect the other way counts as inactive or inconclusive. Unless noted, on the % scale 0 is the no-effect control and ±100 the full control effect; potency means the concentration at half of the fitted maximal effect.

SMILES	KB-3-1 tox	KB-V1 MDR tox	HT1080 IDH1KD tx	HT1080-NT tox
O=C(Nc1cccc(C(F)(F)F)c1)C1Cc2c(-c3ccc(Cl)cc3)ccnc2O1 (stereo unspecified)	?	i	?	?
CC(=O)NCCNC(=O)c1ccc2c(=O)n(CCc3ccccc3)c(=O)[nH]c2c1	i	i	·	·
CCOc1ccc(NC(=O)CSc2oc(-c3cccs3)nc2S(=O)(=O)c2ccc(C)cc2)cc1	i	i	·	·
Nc1c(N(CCC2=CCCCC2)C(=O)Cc2ccc(F)cc2)c(=O)[nH]c(=O)n1Cc1ccccc1	i	i	-7%	-4%
COc1cc(OC)c(OC)cc1/C=C/c1nc2cc3ccccc3cc2c(=O)n1-c1ccc(F)cc1F	12µM*	i	·	·
O=C(O)c1cc(N/N=C/c2ccc3c(c2)OCO3)ccc1Cl	i	i	-1%	-9%
COc1cccc(CC2(CO)CCCN(Cc3ccc(C)s3)C2)c1 (stereo unspecified)	i	?	-14%	2%
COc1ccc(-c2cc(C#N)nc(NN)n2)cc1	?	i	?	?
CN(N=O)c1ccc(/C=C/c2ccnc3ccccc23)cc1	i	i	·	·
CCNc1ccc(Br)cc(C(=O)/C=C/c2ccc(Cl)cc2Cl)c1=O	?	18µM*	?	?
Cc1ccc(C(C[N+](=O)[O-])c2c(-c3ccccc3O)[nH][nH]c2=O)cc1 (stereo unspecified)	?	?	9.2µM*	?
CN(C)c1ccc(/C=C/c2cc[n+]([O-])c3ccccc23)cc1	i	?	·	·
Cc1ccc(-n2c(SCC(=O)OC(C)C)nnc2-c2ccccn2)cc1	i	21µM*	3%	-20%
Oc1ccc(C(=S)N2CCCCC2)cc1Cl	i	18µM*	-5%	-3%
COc1cc(Cl)c(CC(=O)NO)cc1OC	·	·	-4%	-3%
CCOC(=O)c1ccc(N2C(=O)c3[nH]nc(-c4ccccc4)c3C2c2ccc(CC)cc2)cc1 (stereo unspecified)	?	23µM*	·	·
COCCn1c(=NC(=O)c2ccc(S(=O)(=O)N3CCCc4ccccc43)cc2)sc2cc(S(C)(=O)=O)ccc21	i	1.8µM*	13%	5%
Cc1nc2c(o1)C(=O)c1ccccc1C2=Nc1ccccc1	4.6µM*	3.3µM*	2.9µM*	5.8µM*
COc1ccc(-c2csc(-c3ccc(O)cc3)n2)cc1	4.1µM*	2.6µM*	1.6µM*	5.2µM*
C[C@H](CO)N1C[C@H](C)[C@H](CN(C)Cc2ccncc2)Oc2ccc(NC(=O)Nc3ccc(C(F)(F)F)cc3)cc2CC1=O	6.5µM*	i	?	?
Cc1ccc(OCC(=O)NNC(=O)c2ccoc2C)c(Br)c1	i	i	-2%	-4%
N#C/C(=C/c1ccc(N2CCCCC2)o1)c1cccc(F)c1	i	i	4µM*	?
O=CNc1ccc2c(c1)Cc1cc([N+](=O)[O-])ccc1-2	2.3µM*	?	5.2µM*	5.8µM*
Cc1ccc(C)c(NC(=O)Cn2nnc(C(=O)NCc3cccs3)c2N)c1	i	i	23µM*	?
Cc1ccc(NC(=O)c2cc(N3C(=O)CCC3=O)ccc2N2CCOCC2)cc1	i	i	22%	2%
Cc1cc(C)cc(N(CC(=O)NCC2CCCO2)C(=O)CN2C(=O)COc3ccccc32)c1 (stereo unspecified)	i	13µM*	3%	-2%
Cc1ccc2nc(/C(C#N)=C/c3ccc(-c4ccccc4C(=O)O)o3)[nH]c2c1	i	i	24%	-1%
CCCCNC(=O)CCCn1c(=O)c2ccccc2n(Cc2ccccc2C)c1=O	i	i	·	·
CCCCN(C)CCNC(=O)c1cc2c(-c3ccccc3F)nn(C)c2s1	i	i	?	18µM*
O=C(Nc1cccc(Cl)c1)c1nc[nH]c1C(=O)NCCCCNC(=O)c1[nH]cnc1C(=O)Nc1cccc(Cl)c1	?	?	21%	?
